Only a selection was taken, and hits are over-represented in it overall.
RECQ1 inh: inhibitors of human RECQ1 DNA helicase; P46063; RECQ1 DNA unwinding, red fluorescence kinetic read; Potency, µM (titrated, usually from 57.3 µM), inactives show top-dose activity, negative = inhibition, usual class: inhibitors; 0.54% of 240,000 active; AID 2549;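 further: plate controls were vehicle for no effect and no enzyme for full effect; nearly all actives have a fitted effect of over 30% in size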
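50 nM RECQ1T1 preincubated 15 min with compound in Tris pH 8.0 buffer with MgCl2, DTT, Tween-20 and 2.5 ug/ml poly(dI-dC); started with 200 nM TAMRA/BHQ-2 forked duplex and 2 mM ATP. Unwinding read as fluorescence (525/598 nm), two reads 2 h apart.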
BLM inh: Bloom syndrome helicase (human) inhibition; P54132; AID 2528; recombinant BLM DNA unwinding, fluorescence dequenching; Potency, µM (titrated, usually from 56.1 µM), for inactives: at the top dose activity change, negative = inhibition, actives largely listed as inhibitors; 0.2% of 350,000 active;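 further: plate controls were vehicle for no effect and no enzyme for full effect; nearly all actives have a fitted effect of over 35% in size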
JMJD2E inh: JMJD2E (human) inhibition; B2RXH2; JMJD2E catalytic domain, FDH-coupled NADH fluorescence (FDH is formaldehyde dehydrogenase); Potency, µM (doses to about 57.1 µM), for inactives: at the highest dose activity change, negative = inhibition, hits mostly inhibitors; 1.6% of 230,000 active; active means well fitted inhibition curve with a large enough effect, not every such curve was filed as active; inconclusive means small, poorly fitted or top-dose-only effect, or another doubt; inactive means no such curve, though single readings can be large or run the other way;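 further: 0% = wells with enzyme and -100% = buffer wells without enzyme; nearly all actives have a fitted effect of over 50% in size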
L3MBTL1 inh-1: blocks human L3MBTL1; AlphaScreen L3MBTL1–H3K9me1 peptide binding; Potency, µM (doses to about 57.1 µM), for inactives: top-dose activity, negative = inhibition, usual class: inhibitors; 0.66% of 230,000 active; AID 485360; further: on the % scale 0 is the no-effect control and ±100 the full control effect; nearly all actives have a fitted effect of over 60% in size
Target sequence (Q9Y468 whole entry, looked up): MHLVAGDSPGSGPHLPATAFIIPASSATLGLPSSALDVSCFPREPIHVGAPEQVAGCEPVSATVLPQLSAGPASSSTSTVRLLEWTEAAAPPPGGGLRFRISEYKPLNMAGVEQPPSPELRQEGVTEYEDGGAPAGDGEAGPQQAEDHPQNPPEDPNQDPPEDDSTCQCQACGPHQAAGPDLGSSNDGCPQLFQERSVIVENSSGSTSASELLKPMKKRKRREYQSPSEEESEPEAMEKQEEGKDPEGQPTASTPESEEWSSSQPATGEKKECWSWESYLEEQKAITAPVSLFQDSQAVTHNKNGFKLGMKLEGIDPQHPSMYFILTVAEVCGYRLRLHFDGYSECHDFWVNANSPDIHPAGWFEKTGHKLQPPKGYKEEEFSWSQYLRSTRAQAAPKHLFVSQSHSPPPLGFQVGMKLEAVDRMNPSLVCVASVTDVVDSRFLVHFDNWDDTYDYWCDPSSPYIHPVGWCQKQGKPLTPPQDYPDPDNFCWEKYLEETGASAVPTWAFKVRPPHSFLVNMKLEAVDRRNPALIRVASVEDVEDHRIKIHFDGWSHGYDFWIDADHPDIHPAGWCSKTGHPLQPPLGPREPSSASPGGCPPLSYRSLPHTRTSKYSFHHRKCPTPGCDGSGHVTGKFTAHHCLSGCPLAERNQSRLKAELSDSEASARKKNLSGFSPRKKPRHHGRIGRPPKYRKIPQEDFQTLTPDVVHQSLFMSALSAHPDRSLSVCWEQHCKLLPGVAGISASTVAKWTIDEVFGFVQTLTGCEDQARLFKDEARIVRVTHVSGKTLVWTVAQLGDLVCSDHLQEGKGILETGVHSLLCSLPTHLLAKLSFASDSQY
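AlphaScreen proximity signal between nickel-chelate acceptor and streptavidin donor beads (final 10 ug/mL) reports binding of 50 nM L3MBTL1 to 75 nM biotin-H3 K9me1 peptide; complex incubated with compounds 30 min at room temperature; cefsulodin titration as control.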
APE1 inh: blocks human APE1 abasic DNA cleavage. P27695. recombinant APE1, TAMRA/BHQ-2 abasic DNA cleavage fluorescence. Potency, µM (series often up to 65.8 µM), inactives show at the top dose activity change, negative = inhibition, usual class: inhibitors. 0.35% of 350,000 active. AID 2517;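 further: plate controls were vehicle for no effect and reference inhibitor for full effect; nearly all actives have a fitted effect of over 55% in size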
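Compound pre-exposure to 0.75 nM APE1, 15 min at ambient temperature. Reaction initiated with 50 nM TAMRA/BHQ-2 THF substrate, read immediately in kinetic mode, 525 nm excitation, 598 nm emission.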
L3MBTL1 inh-2: validation of human L3MBTL1 methyl-lysine binding inhibitors; shares compounds with L3MBTL1 inh-1; L3MBTL1 methyl-lysine binding inhibition, biochemical qHTS; Potency, µM, usual class: inhibitors; 91% of 500 active; AID 540279; further: nearly all actives have a fitted effect of over 70% in size
AlphaScreen ctr2: counter-screen for L3MBTL1 inhibitors: AlphaScreen signal interference | 500 tested, under 10 active | shares compounds with L3MBTL1 inh-1 | AID 602224 | Potency, µM (top dose mostly 57.1 µM), for the others: at the highest dose activity change, negative = inhibition, hits mostly inhibitors | AlphaScreen counterscreen, signal inhibition; further: 0% is about no effect
An asterisk follows results filed as active; i = inactive; u = inconclusive; x = no result given. Unless noted, the call rests on the fitted dose curve; in most records, active means well fitted curve in the direction sought with a large enough effect; inconclusive means small, poorly fitted or top-dose-only effect, or another doubt; inactive means no such curve, though single readings can be large; an effect the other way counts as inactive or inconclusive. Potency means the concentration at half of the fitted maximal effect.

SMILES	RECQ1 inh	BLM inh	JMJD2E inh	L3MBTL1 inh-1	APE1 inh	L3MBTL1 inh-2	AlphaScreen ctr2
O=C(Nc1cccc(C(=O)N2CCOCC2)c1)c1ncn[nH]1	-17%	0%	2%	28µM*	-2%	21*	u
Cc1ccc(CSc2nnc(SCC(=O)N/N=C/C=C/c3ccccc3[N+](=O)[O-])s2)cc1	i	-3%	-9%	-13%	0%	x	x
O=C(O)c1ccc2[nH]c3c(c2c1)CSCC3	2%	-2%	-20%	32µM*	7%	13*	2%
O=c1cc(-c2ccccc2Cl)c2c([nH]1)CCC2	9%	-7%	0%	28µM*	-6%	u	8%
CCOC(=O)C1=C(CS(=O)(=O)c2ccc(F)c(C)c2)NC(=O)NC1c1ccc(F)c(F)c1 (centres undefined)	x	-2%	x	x	x	x	x
Cc1oc(-c2ccc(F)cc2)cc1-c1nn2c(-c3ccoc3C)nnc2s1	u	u	-3%	18µM*	u	6*	6%
COc1ccc(NC(=O)CSc2nnc(C3CCCCC3)n2N)c(OC)c1	x	1%	x	x	18%	x	x
CCS(=O)(=O)N1Cc2ccccc2CC1C(=O)Nc1nnc(SCc2ccc(C#N)cc2)s1 (centres undefined)	0%	-29%	u	18µM*	4%	3.4*	20%
N=c1c(C(=O)NCc2ccc3c(c2)OCO3)cc2c(=O)n3ccccc3nc2n1Cc1cccnc1	-20%	1%	u	1%	-2%	x	x
CNc1ccc(Br)cc(C(=O)/C=C/c2ccc(Cl)cc2Cl)c1=O	-27%	-12%	u	-15%	-7%	x	x
CCOC(=O)c1ccc(NC(=O)Nc2ncc(Cl)cc2Cl)cc1	4%	-9%	2%	x	-4%	x	x
CC1CCN(Cc2c(O)ccc3c2O/C(=C\c2ccco2)C3=O)CC1	-2%	-1%	u	10µM*	3%	27*	-2%
O=C(O)c1cc(C(=O)O)cc(-c2ccc(/C=c3/sc4nc5ccccc5n4c3=O)o2)c1	u	88%	13µM*	1.8µM*	28µM*	3.4*	-5%
CCOc1ccc(-n2c(C)nc3cc(C(=O)NCCC4=CCCCC4)ccc32)cc1	x	-11%	x	x	x	x	x
Cc1cc(C)cc(OCC(=O)Nc2nc(-c3cccnc3)cs2)c1	x	1%	x	x	2%	x	x
O=C(CSc1nnc(-c2ccc(C(F)(F)F)cn2)o1)Nc1ccccc1Cl	6%	-4%	-9%	32µM*	0%	21*	1%
COc1ccc2[nH]c(=O)cc(C(=O)O)c2c1	-20%	-13%	u	22µM*	u	3.4*	0%
CC(C)Cc1nnc(NC(=O)Nc2ccccc2)s1	-8%	-3%	-2%	5%	10%	x	x
N#Cc1c(=O)c2nc(NCCCO)ncc2n2c(=O)c3ccccc3[nH]c12	-14%	-20%	u	10µM*	u	6*	45%
CCc1ccccc1NC(=O)CSc1ccsc1[N+](=O)[O-]	-2%	-22%	-3%	28µM*	9%	24*	-3%
COc1cccc(CNC(=O)CN(C)S(=O)(=O)c2ccc3[nH]c4c(c3c2)CCCC4)c1	x	-4%	x	x	x	x	x
Cc1cccc(N2CCN(C(=O)/C=C/c3cccs3)CC2C)c1 (centres undefined)	i	-7%	-2%	x	9%	x	x
O=C(O)/C=C/c1nc(-c2ccccc2)n2ccccc12	2%	16%	1%	18µM*	1%	u	-15%
O=[N+]([O-])c1ccc(CNc2ccc(F)cc2)s1	x	-13%	x	-9%	18%	x	x
Cc1ccc(C)c(NC(=O)CN(C)C(=O)c2cccc(-n3cccc3)c2)c1	x	x	x	8.9µM*	3µM*	2.7*	u
CCn1cc(C(=O)N2CCCC(N3CCN(c4ccccc4C)CC3)C2)cn1 (centres undefined)	x	-1%	x	x	51%	x	x
COc1ccc(-c2csc(NC(=O)C3CC(=O)N(Cc4ccccc4)C3)n2)cc1OC (centres undefined)	x	-12%	x	x	0%	x	x
Cc1ccc(-n2c(C)nc3oc4ccccc4c(=O)c3c2=O)cc1	4%	0%	1%	40µM*	4%	27*	-2%

Assay outcomes as filed in PubChem.
